PNC inhibitor = perinucleolar compartment assembly inhibition. PC3M PTB-GFP, PNC prevalence imaging, 16 h; hits give low values. activity change (PNC), negative = inhibition, % at 10 µM. 140,000 compounds, 3.1% hits. AID 2417;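 active = readout at or below -70, meaning at least 70% loss of cells showing the perinucleolar compartment, a nuclear body marking cancer cells; inconclusive = readout between -30 and a set limit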
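Compounds are pinned in duplicate onto adhered PC3M cells stably expressing GFP-tagged PTB and incubated 16 h at 37 C. Cells are then fixed, nuclei stained with Hoechst, and PNC-positive cells counted.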
ALOX15B inhib = 15-hLO-2 (ALOX15B) enzyme inhibition; AID 881; Potency, µM (top dose mostly 57.1 µM), actives largely listed as inhibitors; purified 15hLO-2, xylenol orange hydroperoxide absorbance; 110,000 compounds, 0.56% hits; note: nearly all actives have a fitted effect of over 60% in size
Target sequence (O15296 whole entry, looked up): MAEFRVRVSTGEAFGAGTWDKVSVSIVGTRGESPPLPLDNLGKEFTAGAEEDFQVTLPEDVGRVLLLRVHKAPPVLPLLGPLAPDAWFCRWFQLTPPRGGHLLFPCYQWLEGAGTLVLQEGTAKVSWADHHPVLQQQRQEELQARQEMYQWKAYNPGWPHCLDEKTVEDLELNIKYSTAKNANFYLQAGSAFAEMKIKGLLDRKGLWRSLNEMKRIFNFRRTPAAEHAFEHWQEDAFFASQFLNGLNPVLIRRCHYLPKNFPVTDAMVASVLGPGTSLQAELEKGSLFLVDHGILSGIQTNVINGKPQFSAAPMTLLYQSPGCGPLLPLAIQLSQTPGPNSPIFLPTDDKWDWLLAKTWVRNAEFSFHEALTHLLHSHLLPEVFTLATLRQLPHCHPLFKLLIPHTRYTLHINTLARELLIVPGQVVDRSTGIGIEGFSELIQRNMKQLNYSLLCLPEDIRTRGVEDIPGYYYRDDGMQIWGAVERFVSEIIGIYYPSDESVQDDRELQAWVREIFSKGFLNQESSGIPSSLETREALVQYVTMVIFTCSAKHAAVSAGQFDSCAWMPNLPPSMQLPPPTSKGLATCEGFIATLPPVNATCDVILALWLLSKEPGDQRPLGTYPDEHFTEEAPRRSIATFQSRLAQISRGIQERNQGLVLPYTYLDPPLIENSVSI
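Screening format was qHTS against 50 nM purified 15hLO-2 in Hepes pH 7.5 with detergent. Activity follows hydroperoxide formation from 45 uM arachidonic acid, measured as 573:405 nm absorbance ratio of the ferric-xylenol orange complex.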
ALOX12 inhib = inhibitors of human 12-lipoxygenase (ALOX12); P18054; purified 12-hLO, xylenol orange hydroperoxide absorbance; Potency, µM (titrated, usually from 57.1 µM), usual class: inhibitors; 150,000 compounds, 0.12% hits; note: nearly all actives have a fitted effect of over 55% in size
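150 nM 12hLO, 25 mM Hepes pH 7.0 + 0.01% Triton X-100; cpd preinc 15 min RT; 40 uM arachidonic acid, 30 min RT; Fe-XO 30 min; A573/A405 ratio as read-out.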
Each line names hits and unclear results; the compound was inactive in the other large screens. Only some compounds are listed: those with a hit (about 3.1% of all), similar ones and a draw of the others. Unless noted, calls come from the whole dose curve; as a rule, active = well fitted curve in the direction sought with a large enough effect; inconclusive = small, poorly fitted or top-dose-only effect, or another doubt; inactive = no such curve, though single readings can be large; an effect the other way counts as inactive or inconclusive.

O=C(COC(=O)C1(c2ccc(F)cc2)CCCC1)N1CCc2ccccc21	PNC inhibitor -109 (no result: ALOX15B inhib)
Cc1ccc(C(C#N)N2CCOCC2)cc1 (centres undefined)	none
O=C(O)CCc1nc(-c2ccccc2-n2cccc2)no1	none (no result: PNC inhibitor)
O=C(N/N=C/C=C/c1ccccc1)c1n[nH]c2c1CCC2	PNC inhibitor -98
Cc1ccc(C(C)C)c2c1C(c1ccc3c(c1)OCO3)CC(=O)O2 (centres undefined)	ALOX15B inhib inconclusive (no result: PNC inhibitor)
COCCNc1cc(-c2ccccc2C(F)(F)F)ncn1	none (no result: PNC inhibitor)
Cc1ccccc1NC(=O)c1ccccc1NC(=O)CCC(=O)O	PNC inhibitor -109.0 (no result: ALOX15B inhib)
CN(C)c1ccc(-c2nc(NCCc3cnc[nH]3)c3ccccc3n2)cc1	none (no result: PNC inhibitor, ALOX12 inhib)
Cc1cc2nc3[nH]c4c(Cl)cc(Cl)cc4c3nc2cc1C	none (no result: PNC inhibitor)
CCCOC(=O)c1ccc(Oc2cn[nH]c2-c2ccc(OCC)cc2O)cc1	PNC inhibitor -117
O=C(COc1ccc(S(=O)(=O)NC2CCCCC2)cc1Cl)NCc1ccc2c(c1)OCO2	none
O=C(Cc1cccc(C(F)(F)F)c1)NCc1cccc(Cl)c1	PNC inhibitor inconclusive (no result: ALOX15B inhib)
N#CC(c1ccc(O)cc1)N1CCOCC1 (centres undefined)	PNC inhibitor -103 (no result: ALOX15B inhib)
COC(=O)N1[C@H](C)C=C[C@]1(Cc1ccccc1)C(=O)NCc1ccc(C)o1	none (no result: PNC inhibitor)
O=C(C1CC(=O)N(C2CCCC2)C1)N1CCC(Cc2ccccc2)CC1 (centres undefined)	PNC inhibitor -106.2
O=C(NCc1ccccc1)c1ccc(Cc2nc3ccccc3[nH]2)cc1	none (no result: PNC inhibitor, ALOX15B inhib)
CC1CCCCN1C(=O)CSc1nc2cc3c(cc2c(=O)n1Cc1ccc2c(c1)OCO2)OCO3 (centres undefined)	PNC inhibitor -87
Cc1c(C(=O)O)oc2ccc(S(=O)(=O)NCc3ccc(F)cc3)cc12	none
CC[C@H](C)[C@H](N)C1=N[C@H](C(=O)N[C@@H](CC(C)C)C(=O)N[C@@H](CCC(=O)O)C(=O)N[C@@H](C(=O)N[C@H]2CCCCNC(=O)[C@@H](CC(N)=O)NC(=O)[C@@H](CC(=O)O)NC(=O)[C@@H](Cc3cnc[nH]3)NC(=O)[C@@H](Cc3ccccc3)NC(=O)[C@@H]([C@@H](C)CC)NC(=O)[C@@H](CCCN)NC2=O)[C@@H](C)CC)CS1	none (no result: PNC inhibitor)
COC(=O)NNC(=O)COc1ccc2ccccc2c1Br	PNC inhibitor -81.6 (no result: ALOX15B inhib)
Nc1nc(-c2ccc(Cl)c(Cl)c2)c(-c2ccncc2)s1	none (no result: PNC inhibitor)
O=C(CSc1nnc(-c2ccco2)n1Cc1ccco1)NCc1ccccc1	PNC inhibitor -94
CNC(=S)N1N=C(c2ccc(C)cc2)CC1c1ccc(OC)cc1 (centres undefined)	ALOX12 inhib inconclusive
Cn1c(=O)c2c(nc(CN3CCC(C(N)=O)CC3)n2CCCc2ccccc2)n(C)c1=O	PNC inhibitor inconclusive
CC(c1ccco1)N(C(=O)c1ccccc1NS(=O)(=O)c1cc([N+](=O)[O-])ccc1Cl)c1ccccn1 (centres undefined)	none (no result: ALOX15B inhib)
Nc1ccc(N=Nc2ccc(-c3ccc(O)cc3)cc2)c2ccc(S(=O)(=O)O)cc12	ALOX15B inhib 2.5µM (no result: PNC inhibitor)
O=C1CC(SC(=NCc2ccc3c(c2)OCO3)Nc2ccccc2)C(=O)N1 (centres undefined)	PNC inhibitor -114.9
COC(=O)C1CCN(C(=O)/C=C/c2ccccc2)CC1	PNC inhibitor -113.8 (no result: ALOX15B inhib)
COC(=O)[C@@H](NC(=O)N1CCc2nc(-c3ccccc3)c3c(c2C1)CO[C@@H](C)C3)C(C)C	none (no result: PNC inhibitor, ALOX15B inhib)
COC(=O)C(Cc1ccccc1)NC(=O)C(N)CC(=O)O (centres undefined)	none (no result: PNC inhibitor)
O=C(Nc1cc(C(F)(F)F)ccc1N1CCCC1)c1cccnc1	PNC inhibitor -89.5
COc1ccccc1-c1cncnc1NCCNC(C)=O	none (no result: PNC inhibitor, ALOX12 inhib)
CC1(C)CCC(NC(=O)[C@H](N)CCC(=O)O)CC1	none (no result: PNC inhibitor)
S=C(NCCN1CCOCC1)N/N=C/c1c2ccccc2cc2ccccc12	PNC inhibitor -81, ALOX15B inhib inconclusive
COc1cc2nc(N(C)CCCNC(=O)[C@@H]3CCCO3)nc(N)c2cc1OC	none (no result: PNC inhibitor)
CC(C)=CCc1c(O)cc(O)c2c1O[C@H](c1ccccc1)CC2=O	none (no result: PNC inhibitor)
COCCNC(=O)c1ccccc1NC(=O)c1ccccc1N(C)S(=O)(=O)c1ccccc1	none
COc1cc(/C=N/NC(=S)Nc2cccc(C(=O)O)c2)cc(OC)c1OC	none (no result: ALOX15B inhib)
COc1ccc(/C=C/c2ccncc2)cc1OC	PNC inhibitor -97 (no result: ALOX15B inhib)
N=C(N)N	none (no result: PNC inhibitor)
Cc1ccc(CSc2nnc(-c3cccnc3)n2N)cc1	ALOX15B inhib inconclusive
COC(=O)c1ccc(C(NC(=O)OCc2ccccc2)/C(=C/[C@@H](C)C(=O)NCc2nc3ccccc3s2)c2cccnc2)cc1 (some centres undefined)	none (no result: PNC inhibitor)
Cc1ccc(C2C3CSCC=C3C(C#N)=C(N)C2(C#N)C#N)cc1 (centres undefined)	none
Cc1cc(C)c(S(=O)(=O)N(C)CC(=O)N2CCCCC2)c(C)c1	none
CCCn1nc(C(=O)OCC(=O)Nc2ncc(Cl)c(C)c2Cl)c2ccccc2c1=O	PNC inhibitor -113 (no result: ALOX15B inhib)
CC(=O)OC1CC[C@@]2(C)C3=CC(=O)[C@]4(C)C(CC5OC6(OCC(C)CC6Br)C(C)C54)C3CC[C@H]2C1 (some centres undefined)	none (no result: PNC inhibitor)
Cc1noc(C)c1COc1cccc(C(=O)NCc2ccccc2Cl)c1	PNC inhibitor inconclusive
CCCCN(C)Cc1c(O)ccc2c(-c3ccccc3)cc(=O)oc12	none
